The text below walks through data of PubChem BioAssay (NCI).

This is part of a sample that, as a whole, favours compounds with a hit. Of some 83,000 tested, about 20% had one in any assay.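 How to read the values: 0–100, growth inhibition (40 = 60% inhibited); 0, no net growth; -100 to 0, cell death (-40 = 40% of starting cells died; -100 = all dead).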 A number with no mark means an inactive call. The source made the active and inactive calls. Rule for the calls: active = growth percent below 10; inactive = the rest.

The test deals with HL-60(TB) leukemia. Briefly: NCI-60 one-dose screen, 48 h (100 = growth as untreated, 0 = no growth, -100 = all killed). Particulars: 10 µM unless noted.
On to `C=CC(=O)N1CN(C(=O)C=C)CN(C(=O)C=C)C1`, for which the growth is 25.3%.
As to `CCCCCC(=O)Oc1ccc(/C(=C(\C)c2ccccc2)c2ccc(OCCN3CCCCC3)cc2)cc1`, the growth was 70.2%.
In the case of `N#Cc1ncc(-c2ccc(C(F)(F)F)cc2)c(NC2CCCCCC2)n1` it was 6.7% (active); in that of `COc1ccc2nc3cc(Cl)ccc3c(NCCCNCCO)c2c1`, -14.3% (active); in that of `O=c1ccc2c(ccc3ncccc32)o1`, 88.8%.
The figure for `COc1ccc(NC(=O)c2ccc3c(c2)nc(-c2ccc(Cl)cc2)n3-c2cc(C(C)(C)C)[nH]n2)cc1` is 96.8%; for `C/C(=C(\c1ccc(OCCN2CCCCCC2)cc1)c1ccc(OC(=O)Cc2ccccc2)cc1)c1ccc(Cl)cc1` it is -60% (active).
In the case of `c1ccc([P+](c2ccccc2)(c2ccccc2)c2ccc3c4ccc([P+](c5ccccc5)(c5ccccc5)c5ccccc5)c5cccc(c6cccc2c63)c54)cc1` it was 11.2%.
Consider `c1ccc(C(=NNc2nc3ccccc3o2)c2ccccn2)nc1`, for which the growth is -11.8% (active).
In the case of `O=[N+]([O-])c1c(S(=O)(=O)O)cc2cc(S(=O)(=O)O)ccc2c1[N+](=O)[O-]` it was 108%; in that of `COc1ccc(C2=NN(c3ccc(S(N)(=O)=O)cc3)C(c3ccc(Cl)cc3)C2)c(O)c1` (stereo not given), 29.9%.
In the case of `Cc1cc(NCc2cc(Nc3ccnc4cc(Cl)ccc34)ccc2F)nc(N2CCOCC2)n1` it was -52.7% (active); in that of `COc1ccc(C(=O)N2C=Cc3ccccc3C2C#N)cc1` (stereo not given), 66.5%.
In the case of `CC(C)=CCC[C@](C)(O)[C@H]1CC[C@]2(C)[C@@H]1CC[C@@H]1[C@@]3(C)C/C(=C/c4ccco4)C(=O)C(C)(C)[C@@H]3CC[C@]12C` it was 119%; in that of `CCCCc1n(Cc2ccc3ccccc3c2)c2ccccc2[n+]1Cc1ccc2ccccc2c1`, -59.2% (active).
Consider `Cc1ccc2nc(-c3ccc(C(=O)N/N=C/c4ccc([N+](=O)[O-])cc4)cc3)[nH]c2c1`, for which the growth was 103%.
For the molecule `CCNC(=O)Oc1ccc(/C(=C(/CC)Cc2ccccc2)c2ccc(OCCN3CCOCC3)cc2)cc1`, the growth was 5.28% (active).
The figure for `COc1ccc(C(=O)N=Nc2c(O)n(C)c3ccccc23)cc1` is 99.4%.
As to `COc1cccc(-c2nc3occn3c2-c2ccnc(NCCCNS(=O)(=O)c3ccc(C(F)(F)F)cc3)n2)c1`, the growth is 116%.
The figure for `N#Cc1ccc(-c2csc(Nc3ccc4nc5n(c(=O)c4c3)CCC5)n2)cc1` is 103%.
In the case of `O=c1ccc2nc(C(F)(F)F)nn(-c3ccccc3)c-2c1` it was -36.6% (active); in that of `Cc1cc(C2=NNC(=O)Cc3cc4c(cc32)OCCO4)cc(C)c1N`, 21.6%.
In the case of `O=CN(SSN(C=O)C1CCCCC1)C1CCCCC1` it was 77.2%.
`O=C(Nc1nc(-c2ccc(Cl)cc2)nc2c1sc(=S)n2-c1ccccc1)C(F)(F)F`: the growth was 69.2%.
The figure for `COc1cc(Nc2cn[nH]c2-c2ccc(Cl)cc2)cc(OC)c1OC` is 14.6%; for `Cc1cn(-c2nc3c(c(NCc4ccccc4)n2)COCC3)c2cccc(C(N)=O)c12` it is 71.1% [0.5 µM]; for `CCOc1ccc(S(=O)(=O)Nc2ccc3c(c2)N(S(=O)(=O)CC)CCC3)cc1` it is 77.1%.
In the case of `COc1ccccc1/C=N\Nc1ccc([N+](=O)[O-])cn1` it was 89.5%.
In the case of `Nc1nc(Nc2ccccc2SSc2ccccc2Nc2nc(N)nc(-c3cccc(Cl)c3)n2)nc(-c2cccc(Cl)c2)n1` it was 99.3%; in that of `O=C1Nc2ccccc2/C1=C/c1cn(CCCn2c3ccccc3c(=O)c3ccccc32)c2ccccc12`, 84%; in that of `O=S(=O)(/N=c1/n(-c2ccccc2)nc2n1CCN2C1=NCCN1)c1ccc(-c2ccccc2)cc1`, 136%.
For `CC1(C)CC(O)CCCCCCOc2c(CN)cccc2NC(=O)c2nc(cnc2N)-c2ccc(cc2)S1(=O)=O` (stereo not given), the growth is -49.3% (active).
For the molecule `CC(C)[C@H]1COC(=O)N1[C@@H]1C(=O)N([C@@H](CCC(=O)N2CCN(C3CCCC3)CC2)C(=O)N[C@@H]2CCCc3ccccc32)[C@@H]1/C=C/c1cccc(Cl)c1`, the growth is 5.13% (active).
The figure for `O=C1NC(=C(Cl)Cl)/C(=N/S(=O)(=O)NCCc2c[nH]c3ccccc23)N1` is 50.2%.
As to `CCOC(=O)/C(C#N)=C\Nc1ccc2ncnc(Nc3ccc(Cl)cc3Cl)c2c1`, the growth is 108%.
In the case of `Cc1c(Br)cccc1NC(=O)c1sc2nc3c(cc2c1N)CN(Cc1ccccc1)CC3` it was -30.5% (active); in that of `O=C1C[C@H](Sc2nc(-c3ccc(F)cc3)cc(C(F)(F)F)n2)[C@H]2CO[C@@H]1O2`, 46.9%.
In the case of `COc1cc(/C=C/C(=O)Nc2cccnc2Nc2ccc(F)cc2)cc(OC)c1OC` it was 107%; in that of `O=C(N/N=C/c1ccc(OC(F)F)c(OC2CCCC2)c1)c1cnn2c1NC(c1ccccc1)C2` (stereo not given), 100%; in that of `Nc1nc2c(c3ncncc13)C(c1cccc(C(F)(F)F)c1)Cc1ncncc1-2` (stereo not given), 10.7%.
